Several values for one entry are separate records, joined by “and”; a condition that tells them apart may be missing. Equal values may be shown once. Inconclusive results are not listed. Values without a mark were called inactive. Activity calls are given as the source filed them. The call rests on the fitted dose curve; in most records, active means well fitted activation curve with a large enough effect; inconclusive means small, poorly fitted or top-dose-only effect; inactive means no such curve, though single readings can be large or run the other way. Peptide text beside a SMILES is read from it. * marks the point of attachment. PhAc = O=C(Cc1ccccc1)*
target: Cellular tumor antigen p53 (Homo sapiens) (UniProt P04637); experiment: Primary qHTS for small molecule compounds that upregulate eGFP-tagged delta133p53alpha (in N-terminal) cells. (AID 2060322); conditions: NCI-H358 eGFP-delta133p53alpha fluorescence, 24 h; activation: stronger effect = higher value; further: nearly all actives have a fitted effect of over 75% in size;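 on activation: cells pre-induced with doxycycline then dosed without doxycycline; series mostly up to about 56 µM; 0% = DMSO vehicle and 100% = reference activator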
Sequence (P04637 whole entry, looked up): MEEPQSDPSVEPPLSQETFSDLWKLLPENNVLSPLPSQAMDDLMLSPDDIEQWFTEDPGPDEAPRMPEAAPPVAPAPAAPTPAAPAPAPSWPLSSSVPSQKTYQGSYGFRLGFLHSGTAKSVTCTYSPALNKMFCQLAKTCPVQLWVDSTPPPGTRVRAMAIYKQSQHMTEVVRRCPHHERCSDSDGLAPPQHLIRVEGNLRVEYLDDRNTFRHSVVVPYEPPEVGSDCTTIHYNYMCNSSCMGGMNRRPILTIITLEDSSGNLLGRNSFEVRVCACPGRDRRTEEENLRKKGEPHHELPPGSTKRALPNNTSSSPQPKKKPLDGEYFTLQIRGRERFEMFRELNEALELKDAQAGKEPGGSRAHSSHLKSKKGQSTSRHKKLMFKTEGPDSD
Description: Assay Development and Screening Technology
National Center for Advancing Translational Sciences (NCATS),
National Institute of Health (NIH), Rockville, Maryland
Cellular senescence (CS) is one of the hallmarks of aging and age-related diseases. Senescent cells are characterized by an irreversible growth arrest, an increase in senescence-associated beta-galactosidase (SA-beta-gal) activity and p16INK4a expression, an activation of the DNA damage response pathways, and the emergence of a senescence-associated secretory phenotype (SASP).
Delta133p53alpha, a human/primate-specific p53 protein isoform, delays or inhibits the induction of CS and SASP in various types of human cells, including progeria-derived fibroblasts, primary normal astrocytes, and CD8+ T lymphocytes. Induction of delta133p53alpha with small molecule compounds may provide therapeutic opportunities for inhibition of senescence/SASP-associated pathologies in progeria syndromes, astrocyte-mediated neuroprotection in neurodegenerative diseases, and possibly prevention and treatment of a wider range of senescence- and aging-associated diseases.
Here we report the development and validation of a cell-based quantitative high throughput screening (qHTS) assay in 1,536-well format. This qHTS assay uses the NCI-H358 cell line with doxycycline-inducible expression of enhanced green fluorescent protein (eGFP)-tagged delta133p53alpha, which allows efficient and highly quantitative measurement of the protein levels.
PROTOCOL TABLE (as described by Inglese J, Shamu CE and Guy RK. 2007)
SEQUENCE No. (e.g., 1, 2, 3, etc.); […] (e.g., Cells, Incubation, Reagent, etc.); VALUE; DESCRIPTION.
1; Cells; 4uL; 800 doxycycline treated cells / well in doxycycline-free media, 1536-well black, clear-bottom low base Aurora microplates.
2; Compounds; 23 nL; Kalypsis pin tool (Wako) equipped with 1536-well pin heads, 5-azacytidine positive control.
3; Incubation; 24 hr; 37C, 5% CO2; 95% relative humidity.
4; Aspiration; 1x; BioTek EL406 washer dispenser (Agilent).
5; Fixing; 3.5% paraformaldehyde, BioTek EL406 washer dispenser (Agilent).
6; Washing; 1x PBS; BioTek EL406 washer dispenser (Agilent).
7; Nuclei staining; 1:1000 dilution of Hoechst 33342 (Thermofisher), BioTek EL406 washer dispenser (Agilent).
8; Incubation; 20 min; in the dark at room temperature.
9; Washing; 2x, 1x PBS (ThermoFisher), BioTek EL406 washer dispenser (Agilent).
10; Reagent; 10 uL; 1x PBS per well, sealed with clear adhesive tape.
NOTES (numbers refer to sequence numbers above).
1. NCI-H358 cells expressing eGFP-tagged delta133p53alpha were grown in T75 culture flasks and treated with doxycycline for 24h, at 10 ng/ml for eGFP-D133p53a cells (N-terminal cell) and 100 ng/ml for D133p53a-eGFP cells (C-terminal cells). Cells were trypsinized, counted using a Counted 3 Automated Cell Counter (Thermo Fisher), and diluted to a concentration of 200,000 cells/ml. A Multidrop Combi Reagent Dispenser (ThermoFisher) was used to dispense 800 cells/well in […] of doxycycline-free media, into 1536-well black/clear bottom low base plates (AuroraMicroplates).
2. After plating cells, 23 nl of compound library, DMSO vehicle control or positive control (5-azacytidine) were transferred by Pin Tool (Wako). The plate map layout was the same for each plate: (column 1) non-doxycycline treated cells + DMSO vehicle control; (column 2) doxycycline treated cells + DMSO vehicle control baseline; (column 3) doxycycline treated cells + positive control 57.5 uM final concentration 5-azacytidine; (column 4) doxycycline treated cells + serial dilution of 5-azacytidine, 16-point 1:2 titration spanning 1.8 nM to […] final concentration; (columns 5-48) doxycycline treated cells + titration of library compounds.
3. Cells were incubated at 37 °C, 5 % CO2, 95% RH with breathable metal lid for 24h.
4-10. […] After two washes, 10 ul of 1X PBS (Thermo Fisher) was dispensed to each well. Clear adhesive plate seals (VWR) were applied and plates stored at 4 °C.
11. […]
Potency means the concentration at half of the fitted maximal effect.

| SMILES | activation | Potency |
| --- | --- | --- |
| CCCCN1CCCC1C(=O)Nc1c(C)cc(C)cc1C (stereo not given) | 27.6% | – |
| COc1cccc2cc3c(c(O[C@@H]4O[C@H](CO[C@@H]5O[C@H](CO)[C@@H](O)[C@H](O)[C@H]5O)[C@@H](O)[C@H](O)[C@H]4O)c12)C(C)OC3=O (stereo not given in full) | 3.57% | – |
| Cc1nn(Cc2ccccc2Cl)c(C)c1CN(C)CC(O)COc1ccc(Cl)cc1 (stereo not given) | 32.2% | – |
| Clc1ccccc1CNCC1CCC(CNCc2ccccc2Cl)CC1 (stereo not given) | 29.6% | – |
| CC(=O)Oc1cccc(O)c1 | 18.6% | – |
| CN1C(=O)CC(c2ccccc2)C1=O (stereo not given) | 10.7% | – |
| OCc1ccccc1O[C@@H]1O[C@H](CO)[C@@H](O)[C@H](O)[C@H]1O | 2.68% | – |
| COc1ccc(CNCc2cccc3ccccc23)cc1 | -2.33% | – |
| C[C@]12C=CC(=O)C=C1CC[C@@H]1[C@@H]2C(=O)C[C@@]2(C)[C@H]1CC[C@]2(O)C(=O)CO | -20.1% and 2.21% | – |
| Cc1c(F)cc(C(=O)NC2CC2)cc1-c1c(F)cn2c(C(C)(C)C)nnc2c1F | -8.93% | – |
| Nc1ccc(-c2ccc3ncc4ccc(=O)n(-c5cccc(C(F)(F)F)c5)c4c3c2)cn1 | 6.6% | – |
| CC(=O)N(CC(O)CN(C(C)=O)c1c(I)c(C(=O)NCC(O)CO)c(I)c(C(=O)NCC(O)CO)c1I)c1c(I)c(C(=O)NCC(O)CO)c(I)c(C(=O)NCC(O)CO)c1I (stereo not given) | -16.7% | – |
| Cc1occc(=O)c1O[C@@H]1O[C@H](COC(=O)CC(C)(O)CC(=O)O)[C@@H](O)[C@H](O)[C@H]1O (stereo not given in full) | -11.6% | – |
| CCOC(=O)CNC(=O)[C@@H]1CCCN1C(=O)Cc1ccccc1 (PhAc-Pro-Gly-OEt) | 13.8% | – |
| O=C(/C=C/c1ccc(O)cc1)N[C@@H](Cc1ccc(O)cc1)C(=O)O | 2.29% | – |
| CC1(C)CN(C(=O)c2ccc(-c3cccc4nc(NC(=O)C5CC5)nn34)cc2)C1 | 5% | – |
| CS(=O)(=O)c1ccc(C2=C(c3ccccc3)C(=O)OC2)cc1 | -5.73% | – |
| NC(=O)c1cccc(-c2cccc(OC(=O)NC3CCCCC3)c2)c1 | -16.3% | – |
| Cc1cccc(C)c1NC(=O)c1cc(S(N)(=O)=O)c(Cl)cc1O | -9.21% | – |
| CCCCNC(=O)NS(=O)(=O)c1ccc(N)cc1 | -14.2% | – |

| SMILES | activation | Potency |
| --- | --- | --- |
| Cc1ccccc1-n1c([C@H](C)Nc2nc(N)nc3nc[nH]c23)nc2cccc(C)c2c1=O | -15.2% | – |
| COC[C@H](NC(=O)c1cnc(C)s1)C(=O)N[C@@H](COC)C(=O)N[C@@H](Cc1ccccc1)C(=O)[C@@]1(C)CO1 | – | 17.2 µM (active) |
| CCn1cc(C2=NOC(C(=O)Nc3c(C)n(C)n(-c4ccccc4)c3=O)C2)c(C)n1 (stereo not given) | 9% | – |
| C=CS(=O)(=O)N1CCCN(c2cc(NCCC(=O)O)nc(-c3ccccn3)n2)CC1 | -4.47% | – |
| O=C(O)c1ccc(O)c2ncc(N3CCCN(CCc4cccc5ccccc45)CC3)cc12 | 21.2% | – |
| Nc1cccc2c(N)cccc12 | – | 28.2 µM (active) |
| COc1cc(C(=O)OC[C@@]2(O)CO[C@@H](O[C@H]3[C@H](Oc4ccc(C(=O)O)cc4OC)O[C@H](CO)[C@@H](O)[C@@H]3O)[C@@H]2O)ccc1O | -13.7% | – |
| O=C(N[C@H](CO)[C@H](O)c1ccc([N+](=O)[O-])cc1)C(Cl)Cl | 15.3% and -2.04% | – |
| C[C@@H]1[C@H](C)CC[C@]2(C(=O)O)CC[C@]3(C)C(=CC[C@@H]4[C@@]5(C)C[C@@H](O)[C@H](O)[C@@](C)(CO)[C@H]5CC[C@]43C)[C@@H]12 | 36.3% | – |
| CNS(=O)(=O)CCc1ccc2[nH]cc(C3CCN(C)CC3)c2c1 | 13.4% [middle of 4 runs] | – |
| O=S(=O)(Cc1ccccc1)Nc1ccc(-c2ccc3c(cnn3-c3ccc(F)cc3)c2)c(C(F)(F)F)c1 | -1.91% | – |
| N[C@@H](CCC(=O)N[C@H](CSN=O)C(=O)NCC(=O)O)C(=O)O | -28.5% | – |
| Cc1nc(N)nc(N)c1-c1ccc(Cl)c(Cl)c1 | 2.82% | – |
| CSC(=N)N | 3.81% | – |
| C[C@@H]1O[C@@H](O[C@@H]2[C@@H](O)[C@H](O[C@H]3[C@H](O[C@H]4CC[C@@]5(C)C(CC[C@]6(C)C5CC=C5[C@@H]7CC(C)(C)CC[C@]7(C(=O)O[C@@H]7O[C@H](CO)[C@@H](O)[C@H](O)[C@H]7O[C@@H]7O[C@@H](C)[C@H](O[C@@H]8O[C@@H](C)[C@H](O)[C@@H](O)[C@H]8O)[C@@H](O)[C@H]7O)CC[C@]56C)[C@@]4(C)CO)O[C@H](C(=O)O)[C@@H](O)[C@@H]3O)O[C@H](CO)[C@H]2O)[C@H](O)[C@H](O)[C@H]1O (stereo not given in full) | -9.16% | – |
| COc1c(/C=C/C(C)(C)O)ccc2c1C(=O)OCc1cc(C)cc(O)c1O2 | -12.5% | – |
| CC(/C=C/C=C(\C)C(=O)O[C@@H]1O[C@H](CO[C@@H]2O[C@H](CO)[C@@H](O)[C@H](O)[C@H]2O)[C@@H](O)[C@H](O)[C@H]1O)=C\C=C\C=C(C)\C=C\C=C(/C)C(=O)O[C@@H]1C[C@](O)(C(=O)O)C[C@@H](O)[C@H]1OC(=O)/C=C/c1ccc(O)c(O)c1 | 16% | – |
| COc1ccccc1NC(=O)Nc1ccc2ccccc2c1 | -9% | – |
| O=C(NCc1ccccc1)c1ccc2c(=O)n(-c3cccc(C(F)(F)F)c3)c(=S)[nH]c2c1 | -9.55% | – |
| CC(=O)NCc1cccc(OC[C@@H](O)CNCCc2ccc(NS(=O)(=O)c3ccccc3)cc2)c1 | 8.93% | – |

Reference: PubChem BioAssay (NCATS)
